# Reference: PubChem BioAssay
# Where “and” joins values, the source holds several entries; their conditions need not be identical. Equal entries are not always repeated. Results filed as inconclusive are left out. For part of these data: Potency and affinity values are given separately. Calls of active or inactive are those of the source.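 How the source made its calls, unless noted: active means compounds whose cell count with miR-34 switched on is under 0.7 times the count with it off; inactive means the rest.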
# Legend:
# [1] = P. berghei load reduction in hepatocytes – cell-based, HepG2, luciferase luminescence, HepG2 viability, primary screen (AID 624349; in the data active means parasite load remaining mostly below about 12%, no sharp cut-off; inactive means mostly above about 10%;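 further: 100% = mean of DMSO negative control wells on the same plate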); details: P. berghei liver stage in HepG2, luciferase luminescence, concentration not given here; parasite load remaining: stronger effect = lower value; viability: measured here: HepG2 viability without parasites
# [2] = molecular target: 6-phosphogluconate dehydrogenase, decarboxylating (Homo sapiens) (UniProt P52209); test: inhibition of human phosphogluconate dehydrogenase – biochemical, recombinant enzyme, NADPH absorbance, primary screen (AID 1159550;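 active means at least 20% inhibition of 6-phosphogluconate dehydrogenase activity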); details: recombinant 6PGD, NADPH absorbance 341 nm; at 10 µM; stronger effect = higher value
# [3] = viability loss with induced miR-34 in A549 – imaging, A549 dox-inducible miR-34, nuclei and caspase counts, primary screen (AID 1347080); details: A549 miR-34 inducible, Hoechst nuclei count, 48 h
# [4] = molecular target: NAD(+) hydrolase SARM1 (Homo sapiens) (UniProt Q6SZW1); test: blocking NAD cleavage by SARM1 SAM-TIR – cell lysate, NAD-Glo luminescence (AID 1508614;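 active means compound whose remaining NAD level is above about 45 nM, limit read from the data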); details: SAM-TIR HEK293T lysate NADase, at 1 µM, stronger effect = higher value
# [5] = molecular target: Mitogen-activated protein kinase 7 (Homo sapiens) (UniProt Q13164); test: Gal4-ERK5 driven luciferase induction – cell-based, HTS, primary screen (AID 1508626;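 active means luciferase signal above three times the same-plate solvent-only control wells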;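 further: luciferase driven by Gal4-ERK5 fusion binding five Gal4 sites before minimal TATA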); details: HeLa Gal4-ERK5 transactivation, 18 h, at 5 µM, stronger effect = higher value
# [6] = molecular target: ATP-dependent translocase ABCB1 (Homo sapiens) (UniProt P08183); test: P-glycoprotein substrate transport blockade – cell-based (AID 377; in the data active means fluorescence slope change above about 50%); details: MDR1-expressing cells, fluorescent substrate accumulation slope; stronger effect = higher value; concentration not given here
# [7] = MELAS cybrid and Rieske KO viability enhancers – cell-based, MELAS cybrids, Rieske KO mouse fibroblasts, CellTiter-Glo, primary screen (AID 1508586;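 active means mean z-score across replicates of 1.96 or higher in either the MELAS or the Rieske mutant cell line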;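 further: z relative to plate mean and SD of compound and empty wells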); details: low glucose
# [8] = blockers of polyQ-driven CASP3 activation – cell-based (AID 1583); details: polyglutamine-induced caspase-3 activation, cell assay; stronger effect = higher value;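 tested at 10 µM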
# [9] = yeast 75Q aggregation reduction – 75Q-TubU reporter (AID 1593); details: Yeast 75Q polyglutamine aggregation reporter
# [10] = restoration of touch response, mutant HTT neurons – whole organism, C. elegans mechanosensory neurons, N-terminal huntingtin (AID 1599); details: C. elegans polyQ-huntingtin mechanosensory neurons, stronger effect = higher value
# [11] = blockers of cytochrome c efflux from mitochondria – biochemical, purified mitochondria (AID 1603); details: stronger effect = lower value;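 further: mouse liver mitochondria challenged with calcium chloride; signal normalized to the plate average as 100%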
# [12] = polyglutamine aggregate formation blockers (AID 1604); details: polyglutamine-induced protein aggregation inhibition assay; stronger effect = higher value; tested at 2.5 µM
# [13] = glutamate transport activators, MN-1 cells, MN-1 cell line (AID 1612); details: MN-1 motor neuron cells, stronger effect = higher value;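 further: tested at 1 µM final; 0% = mean of DMSO vehicle wells on each plate; positive means more glutamate uptake than control and negative means less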
# [14] = GFP-Q80 aggregate reduction, neuronal-like cells, cell-based, NGF-treated PC12, GFPQ80 (AID 1614); details: PC12 NGF-treated GFP-polyQ80 inclusion reduction;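 further: lower means fewer inclusions and 0 means no inclusions at all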
# [15] = 75Q-TubH aggregate inhibition, S. cerevisiae, yeast (AID 1616); details: S. cerevisiae 75Q-TubH polyglutamine aggregation suppression; stronger effect = higher value
# [16] = compounds altering circadian rhythm period length – cell-based, LOPAC library, luminescence reporter (AID 2774; call rule not given here;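 further: values are relative to mean of DMSO wells on each plate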); details: circadian reporter cells, at 7 µM, actives lie on both sides
# [17] = chitosan synthesis blockers in C. neoformans – flow cytometry, Cibacron Brilliant Red staining (AID 1347148; call rule not given here;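 further: compound exposure lasted three days at 37 degrees C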); details: Cryptococcus neoformans chitosan, stronger effect = lower value; at 10 µM unless noted
# [18] = tested on: Hepatitis C virus NS3 helicase; test: blockers of NS3h binding to ssDNA – biochemical, fluorescence polarization, LOPAC1280 library, primary screen (AID 687035; in the data active means inhibition above about 37%); details: Purified HCV NS3 helicase, Cy5-dT15 ssDNA binding fluorescence polarization; stronger effect = higher value; concentration not given here
# [19] = compounds altering Cy5-DNA-NS3h complex signal – biochemical, LOPAC1280, artefact control for HCV NS3 helicase inhibitor project (AID 687037; call rule not given here); details: Cy5-DNA-NS3h complex fluorescence interference counterscreen
# [20] = blockers of cellular phospholipid synthesis – cell-based, LOPAC library, screen 4, primary screen (AID 1347384; call rule not given here); details: animal cells, phospholipid biosynthesis inhibition screen; at 10 µM
# [21] = galactose survival enhancers in mitochondrial complex I cybrids – cell-based, galactose medium, ATP luminescence, primary screen (AID 1645843;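 active means z-score of at least 1.8 in each of two replicates, scored against plate mean and spread of sample wells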;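 further: positive z means more ATP and so rescue of galactose-driven cybrid death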); details: complex I mutant cybrid cells, 72 h, stronger effect = higher value
# [22] = viability loss in pontine glioma line – cell-based, JHH-DIPG-1, MIPE4.0, CellTiter-Glo, qHTS, dose response (AID 1347062; cut-off not given, nearly all actives have AC50 up to about 27 µM); details: JHH-DIPG-1 viability, CellTiter-Glo ATP luminescence
# [23] = viability loss in pontine glioma line – cell-based, SU-DIPG-IV, MIPE4.0, CellTiter-Glo, qHTS, dose response (AID 1347063; cut-off not given, nearly all actives have AC50 up to about 30 µM;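 further: compound exposure lasted 48 hours before the viability readout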); details: CellTiter-Glo ATP luminescence
# [24] = viability loss in pontine glioma line – cell-based, SU-DIPG-XIII, MIPE4.0, CellTiter-Glo, qHTS, dose response (AID 1347061; cut-off not given, nearly all actives have AC50 up to about 37 µM;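 further: cells exposed to compound for 48 hours before readout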); details: CellTiter-Glo ATP luminescence
# [25] = viability loss in pontine glioma line – cell-based, SU-DIPG-XXV, MIPE5.0, CellTiter-Glo, qHTS, dose response (AID 1347065; cut-off not given, nearly all actives have AC50 up to about 26 µM;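 further: cells exposed to compound for 48 hours before ATP readout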); details: CellTiter-Glo ATP luminescence
# [26] = growth inhibition of DIPG cells – cell-based, MIPE5.0 library, qHTS (AID 1347068; cut-off not given, nearly all actives have IC50 up to about 30 µM); details: SU-DIPG-XXV viability
# [27] = compounds altering viability of human ES cells (AID 493140; call rule not given here;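 further: cells exposed to compounds for four days before counting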); details: human embryonic stem cell survival screen; stronger effect = higher value
# [28] = stronger effect = lower value, cell number ratio, induced over uninduced
# [29] = measured here: relative caspase fold change +Dox/-Dox
# [30] = measured here: total cells with miR-34 induction, stronger effect = lower value
# [31] = measured here: total cells without miR-34 induction
# [32] = MELAS cybrid survival, CellTiter-Glo 48 h, stronger effect = higher value
# [33] = Rieske KO mouse fibroblast survival, CellTiter-Glo 72 h
# NAD(+) hydrolase SARM1 (Homo sapiens), sequence (Q6SZW1 whole entry, looked up, the tested form may be a part): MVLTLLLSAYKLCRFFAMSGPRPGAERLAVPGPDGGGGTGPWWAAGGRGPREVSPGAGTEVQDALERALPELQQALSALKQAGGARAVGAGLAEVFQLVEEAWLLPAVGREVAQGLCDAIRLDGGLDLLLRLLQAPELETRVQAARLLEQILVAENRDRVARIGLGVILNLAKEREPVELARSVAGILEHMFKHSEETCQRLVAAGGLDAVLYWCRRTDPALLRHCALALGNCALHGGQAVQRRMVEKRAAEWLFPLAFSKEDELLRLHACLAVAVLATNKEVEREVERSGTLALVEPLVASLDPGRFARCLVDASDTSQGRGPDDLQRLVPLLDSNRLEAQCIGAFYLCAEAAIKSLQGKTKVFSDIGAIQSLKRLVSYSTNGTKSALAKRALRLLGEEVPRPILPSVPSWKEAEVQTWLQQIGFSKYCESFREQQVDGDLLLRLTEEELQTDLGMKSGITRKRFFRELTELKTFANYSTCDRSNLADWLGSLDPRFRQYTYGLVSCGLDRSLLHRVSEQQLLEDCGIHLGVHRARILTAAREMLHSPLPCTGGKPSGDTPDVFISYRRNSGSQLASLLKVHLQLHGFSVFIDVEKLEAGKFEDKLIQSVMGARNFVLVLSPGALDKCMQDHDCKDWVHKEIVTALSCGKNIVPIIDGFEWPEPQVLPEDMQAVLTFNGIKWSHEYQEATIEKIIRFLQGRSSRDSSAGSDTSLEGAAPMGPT
# Mitogen-activated protein kinase 7 (Homo sapiens), sequence (Q13164 whole entry, looked up, the tested form may be a part): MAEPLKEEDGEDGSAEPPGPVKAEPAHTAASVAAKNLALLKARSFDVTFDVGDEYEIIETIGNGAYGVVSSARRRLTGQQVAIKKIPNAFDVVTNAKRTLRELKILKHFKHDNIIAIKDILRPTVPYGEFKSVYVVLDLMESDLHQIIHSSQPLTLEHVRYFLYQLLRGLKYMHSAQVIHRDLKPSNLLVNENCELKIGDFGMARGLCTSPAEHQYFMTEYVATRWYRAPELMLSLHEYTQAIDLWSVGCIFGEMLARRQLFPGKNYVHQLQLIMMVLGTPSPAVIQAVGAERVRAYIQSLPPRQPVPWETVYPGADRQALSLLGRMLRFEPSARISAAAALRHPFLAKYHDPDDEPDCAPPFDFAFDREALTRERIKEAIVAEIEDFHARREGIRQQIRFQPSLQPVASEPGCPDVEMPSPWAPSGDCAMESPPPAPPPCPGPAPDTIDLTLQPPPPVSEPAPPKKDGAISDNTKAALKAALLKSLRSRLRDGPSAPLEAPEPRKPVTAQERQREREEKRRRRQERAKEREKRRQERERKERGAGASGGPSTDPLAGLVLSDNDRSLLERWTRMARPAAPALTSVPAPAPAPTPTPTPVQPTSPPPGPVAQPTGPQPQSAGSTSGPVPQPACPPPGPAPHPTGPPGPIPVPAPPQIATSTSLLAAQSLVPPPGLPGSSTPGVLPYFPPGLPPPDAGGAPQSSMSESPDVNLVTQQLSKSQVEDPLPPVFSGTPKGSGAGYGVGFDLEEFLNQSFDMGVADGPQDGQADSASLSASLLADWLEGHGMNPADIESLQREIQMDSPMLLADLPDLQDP
# ATP-dependent translocase ABCB1 (Homo sapiens), sequence (P08183 whole entry, looked up): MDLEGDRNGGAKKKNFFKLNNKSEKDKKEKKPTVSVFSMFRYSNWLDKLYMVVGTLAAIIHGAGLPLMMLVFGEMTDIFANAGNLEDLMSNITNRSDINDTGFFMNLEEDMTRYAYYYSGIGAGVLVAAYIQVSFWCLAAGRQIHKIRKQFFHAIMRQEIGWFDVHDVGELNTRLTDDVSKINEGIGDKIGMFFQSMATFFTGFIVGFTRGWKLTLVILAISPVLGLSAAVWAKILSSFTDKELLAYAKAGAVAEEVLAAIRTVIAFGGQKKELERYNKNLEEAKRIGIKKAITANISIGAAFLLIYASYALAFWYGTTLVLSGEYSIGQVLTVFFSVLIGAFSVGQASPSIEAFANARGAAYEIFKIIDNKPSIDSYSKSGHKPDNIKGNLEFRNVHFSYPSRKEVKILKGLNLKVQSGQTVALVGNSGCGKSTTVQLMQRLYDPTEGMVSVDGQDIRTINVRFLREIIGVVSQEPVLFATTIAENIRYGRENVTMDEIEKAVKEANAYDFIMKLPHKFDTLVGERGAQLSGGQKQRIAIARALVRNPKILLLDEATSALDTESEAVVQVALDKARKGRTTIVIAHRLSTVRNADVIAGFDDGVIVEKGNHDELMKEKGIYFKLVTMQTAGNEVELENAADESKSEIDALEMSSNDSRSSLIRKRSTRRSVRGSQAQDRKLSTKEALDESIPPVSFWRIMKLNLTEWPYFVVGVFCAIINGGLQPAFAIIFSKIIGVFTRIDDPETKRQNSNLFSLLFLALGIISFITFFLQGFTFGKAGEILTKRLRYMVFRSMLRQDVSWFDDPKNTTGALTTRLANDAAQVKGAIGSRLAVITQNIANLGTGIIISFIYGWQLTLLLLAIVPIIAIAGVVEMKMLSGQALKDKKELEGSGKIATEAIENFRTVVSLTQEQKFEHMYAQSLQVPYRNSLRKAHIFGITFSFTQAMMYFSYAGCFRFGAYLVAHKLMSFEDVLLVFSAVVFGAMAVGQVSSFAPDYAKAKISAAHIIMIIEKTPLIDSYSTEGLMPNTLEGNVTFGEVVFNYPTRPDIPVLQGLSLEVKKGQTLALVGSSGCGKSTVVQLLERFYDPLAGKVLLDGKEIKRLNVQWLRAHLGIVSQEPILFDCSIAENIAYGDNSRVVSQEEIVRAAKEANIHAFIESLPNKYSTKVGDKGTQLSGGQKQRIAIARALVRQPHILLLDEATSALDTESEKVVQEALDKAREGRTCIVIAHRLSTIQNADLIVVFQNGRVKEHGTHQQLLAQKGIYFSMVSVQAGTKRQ
# 6-phosphogluconate dehydrogenase, decarboxylating (Homo sapiens), sequence (P52209 whole entry, looked up): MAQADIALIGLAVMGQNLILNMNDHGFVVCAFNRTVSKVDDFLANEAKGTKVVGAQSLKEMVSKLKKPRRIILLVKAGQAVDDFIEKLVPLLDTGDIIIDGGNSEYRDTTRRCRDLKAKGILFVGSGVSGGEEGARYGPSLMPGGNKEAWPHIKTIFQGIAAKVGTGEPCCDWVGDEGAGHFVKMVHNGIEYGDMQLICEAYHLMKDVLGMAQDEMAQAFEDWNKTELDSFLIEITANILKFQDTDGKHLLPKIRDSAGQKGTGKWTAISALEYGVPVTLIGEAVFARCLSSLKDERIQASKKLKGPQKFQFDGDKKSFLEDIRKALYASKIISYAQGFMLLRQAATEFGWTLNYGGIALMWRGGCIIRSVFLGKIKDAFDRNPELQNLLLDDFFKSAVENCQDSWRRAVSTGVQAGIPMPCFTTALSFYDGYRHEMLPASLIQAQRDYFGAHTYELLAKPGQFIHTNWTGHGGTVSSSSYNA
compound,measurement,setting,value
CO[C@H]1C[C@H](O[C@H]2[C@H](C)[C@@H](O[C@@H]3O[C@H](C)C[C@H](N(C)C)[C@H]3O)[C@@H](C)C[C@@]3(CO3)C(=O)[C@H](C)[C@@H](O)[C@@H](C)[C@@H](C)OC(=O)[C@@H]2C)O[C@@H](C)[C@@H]1O,parasite load remaining,[1],43.4% (inactive)
same,viability,[1],44.8%
same,inhibition,[2],-12.7% (inactive)
same,fold change,[3]; [28],0.882 (inactive)
same,fold change,[3]; [29],0.459
same,cell count,[3]; [30],8150
same,cell count,[3]; [31],9240
same,remaining NAD,[4],10 nM (inactive)
same,luciferase signal,[5],32 AU (inactive)
CN1[C@@H]2CC[C@H]1CC(OC(=O)[C@H](CO)c1ccccc1)C2 (stereo not given in full),fluorescence slope change,[6],17.8% (inactive)
same,parasite load remaining,[1],60.1% (inactive)
same,viability,[1],43.8%
same,inhibition,[2],-17.7% (inactive)
same,fold change,[3]; [28],0.891 (inactive)
same,fold change,[3]; [29],1.14
same,cell count,[3]; [30],8370
same,cell count,[3]; [31],9390
same,z-score,[7]; [32],-0.995 (inactive)
same,z-score,[7]; [33],-0.351
same,remaining NAD,[4],10 nM (inactive)
same,luciferase signal,[5],144 AU (inactive)
NCCCCCCNS(=O)(=O)c1cccc2c(Cl)cccc12,inhibition,[8],-15.2% and 22.6% and 2.95%
same,score,[9],1.04 and 1.62 and 0.88
same,rescue above control,[10],4.12 and -5.26 and -2.52
same,cytochrome c release ratio,[11],1.16 and 0.95 and 1.09
same,inhibition of aggregation,[12],51% and 55.6% and 36.6%
same,glutamate uptake change,[13],18.7% and -10.2% and 14.1%
same,inclusion score,[14],1
same,aggregation suppression score,[15],0.802 and 0.897 and 0.965
same,period change,[16],0.025 h (inactive)
same,inhibition,[2],8.63% (inactive)
same,fold change,[3]; [28],0.955 (inactive)
same,fold change,[3]; [29],0.859
same,cell count,[3]; [30],4060
same,cell count,[3]; [31],4250
same,fold fluorescence,[17],9.13 [at 132.5 µM] (inactive)
O=C(N[C@@H](Cc1ccccc1)C(=O)CCl)OCc1ccccc1,period change,[16],-0.215 h (inactive)
same,inhibition,[18],0% (inactive)
same,fluorescence ratio (interference),[19],1 (inactive)
same,inhibition,[2],6.1% (inactive)
same,fold change,[3]; [28],1.3 (inactive)
same,fold change,[3]; [29],1.36
same,cell count,[3]; [30],816
same,cell count,[3]; [31],626
same,outcome,[20],inactive
same,z-score,[21],-1.33 (inactive)
COc1ccc2ccc(=O)oc2c1CC=C(C)C,inhibition,[2],9.51% (inactive)
same,outcome,[22],inactive
same,outcome,[23],inactive
same,fold change,[3]; [28],0.94 (inactive)
same,fold change,[3]; [29],0.78
same,cell count,[3]; [30],8510
same,cell count,[3]; [31],9050
same,z-score,[7]; [32],-0.211 (inactive)
same,z-score,[7]; [33],-1.1
same,luciferase signal,[5],36 AU (inactive)
C[C@H]1[C@H](C)CC[C@]2(C(=O)O)CC[C@]3(C)C(=CC[C@@H]4[C@@]5(C)CC[C@H](O)C(C)(C)[C@@H]5CC[C@]43C)[C@H]12,parasite load remaining,[1],32.3% (inactive)
same,viability,[1],73.8%
same,inhibition,[2],14.7% (inactive)
same,outcome,[24],inactive
same,AC50,[23],42.9 µM (active)
same,AC50,[25],18.6 µM (active)
same,outcome,[26],inactive
same,fold change,[3]; [28],0.941 (inactive)
same,fold change,[3]; [29],1.58
same,cell count,[3]; [30],8760
same,cell count,[3]; [31],9310
same,luciferase signal,[5],40 AU (inactive)
CC(Oc1ccccc1)C(=O)N[C@@H]1C(=O)N2[C@@H]1SC(C)(C)[C@@H]2C(=O)O (stereo not given in full),fluorescence slope change,[6],56.9% (active)
same,inhibition,[8],11.2%
same,score,[9],1.4
same,rescue above control,[10],-10.5
same,cytochrome c release ratio,[11],1.15
same,inhibition of aggregation,[12],78.9%
same,glutamate uptake change,[13],10.6%
same,inclusion score,[14],2
same,aggregation suppression score,[15],1.29
same,survival,[27],7.92 (inactive)
same,parasite load remaining,[1],116% (inactive) and 55% (inactive)
same,viability,[1],109% and 84.1%
same,inhibition,[2],1.89% (inactive)
same,fold change,[3]; [28],0.935 (inactive) and 0.907 (inactive)
same,fold change,[3]; [29],1.21 and 2.74
same,cell count,[3]; [30],8390 and 12400
same,cell count,[3]; [31],8980 and 13600
same,z-score,[7]; [32],-0.192 (inactive)
same,z-score,[7]; [33],-0.917
same,remaining NAD,[4],10 nM (inactive)
same,luciferase signal,[5],36 AU (inactive)
CC(=O)N[C@@H](Cc1ccccc1)C(=O)O,inhibition,[2],-1.76% (inactive)
same,fold change,[3]; [28],0.922 (inactive)
same,fold change,[3]; [29],1.14
same,cell count,[3]; [30],8280
same,cell count,[3]; [31],8980
NCC[C@H](O)C(=O)N[C@@H]1C[C@H](N)[C@@H](O[C@H]2O[C@H](CN)[C@@H](O)[C@H](O)[C@H]2O)[C@H](O)[C@H]1O[C@H]1O[C@H](CO)[C@@H](O)[C@H](N)[C@H]1O,parasite load remaining,[1],126% (inactive)
same,viability,[1],113%
same,inhibition,[2],-15.3% (inactive)
same,fold change,[3]; [28],0.816 (inactive)
same,fold change,[3]; [29],1.79
same,cell count,[3]; [30],8210
same,cell count,[3]; [31],10100
same,z-score,[7]; [32],-0.451 (inactive)
same,z-score,[7]; [33],-0.0793
same,remaining NAD,[4],10 nM (inactive)
same,luciferase signal,[5],60 AU (inactive)
C=C[C@H]1CN2CCC1C[C@@H]2[C@@H](O)c1ccnc2ccc(OC)cc12 (stereo not given in full),fluorescence slope change,[6],95% (active)
same,period change,[16],-0.225 h (inactive)
same,survival,[27],6.17 (inactive)
same,parasite load remaining,[1],28.6% (inactive)
same,viability,[1],94.6%
same,inhibition,[18],-1% (inactive)
same,fluorescence ratio (interference),[19],1 (inactive)
same,inhibition,[2],-0.543% (inactive)
same,fold change,[3]; [28],1.07 (inactive)
same,fold change,[3]; [29],1.29
same,cell count,[3]; [30],9920
same,cell count,[3]; [31],9300
same,outcome,[20],inactive
same,z-score,[21],-1.04 (inactive)
CC[C@H](CO)NCCN[C@H](CC)CO,survival,[27],12.8 (inactive)
same,parasite load remaining,[1],28.5% (inactive) and 112% (inactive)
same,viability,[1],48.5% and 92.2%
same,inhibition,[2],-0.439% (inactive)
same,fold change,[3]; [28],0.912 (inactive)
same,fold change,[3]; [29],0.977
same,cell count,[3]; [30],8580
same,cell count,[3]; [31],9410
same,z-score,[7]; [32],0.519 (inactive)
same,z-score,[7]; [33],0.22
C=C(C)C1CC=C(C(=O)O)CC1 (stereo not given),period change,[16],0.05 h (inactive)
same,inhibition,[18],2% (inactive)
same,fluorescence ratio (interference),[19],0.9 (inactive)
same,inhibition,[2],7.19% (inactive)
same,fold change,[3]; [28],0.98 (inactive)
same,fold change,[3]; [29],1.41
same,cell count,[3]; [30],9720
same,cell count,[3]; [31],9920
same,outcome,[20],inactive
same,z-score,[21],1.06 (inactive)
CCOc1nc2cccc(C(=O)OC(C)OC(=O)OC3CCCCC3)c2n1Cc1ccc(-c2ccccc2-c2nn[nH]n2)cc1 (stereo not given),parasite load remaining,[1],137% (inactive) and 50.7% (inactive)
same,viability,[1],83.9% and 101%
same,inhibition,[2],2.36% (inactive)
same,fold change,[3]; [28],0.972 (inactive) and 0.852 (inactive)
same,fold change,[3]; [29],0.675 and 3.41
same,cell count,[3]; [30],8090 and 11000
same,cell count,[3]; [31],8320 and 12900
same,z-score,[7]; [32],0.432 (inactive)
same,z-score,[7]; [33],-0.0296
same,remaining NAD,[4],10 nM (inactive)
same,luciferase signal,[5],40 AU (inactive)
